Results filed as inconclusive are left out. Where a call stands in place of a potency, no number is given. Values without a mark were called inactive. Active and inactive are the calls of the source. The call rests on the fitted dose curve; in most records, active means well fitted curve in the direction sought with a large enough effect; inconclusive means small, poorly fitted or top-dose-only effect, or another doubt; inactive means no such curve, though single readings can be large; an effect the other way counts as inactive or inconclusive.
How the values were obtained:
[1] = molecular target: Rap guanine nucleotide exchange factor 3 (Homo sapiens) (UniProt O95398); assay: Confirmatory qHTS for antagonist of cAMP-regulated guanine nucleotide exchange factor 3 (EPAC1) (AID 1645880); further: nearly all actives have a fitted effect of over 55% in size; further: potency means the concentration at half of the fitted maximal effect
Rap guanine nucleotide exchange factor 3 (Homo sapiens), sequence (O95398 whole entry, looked up): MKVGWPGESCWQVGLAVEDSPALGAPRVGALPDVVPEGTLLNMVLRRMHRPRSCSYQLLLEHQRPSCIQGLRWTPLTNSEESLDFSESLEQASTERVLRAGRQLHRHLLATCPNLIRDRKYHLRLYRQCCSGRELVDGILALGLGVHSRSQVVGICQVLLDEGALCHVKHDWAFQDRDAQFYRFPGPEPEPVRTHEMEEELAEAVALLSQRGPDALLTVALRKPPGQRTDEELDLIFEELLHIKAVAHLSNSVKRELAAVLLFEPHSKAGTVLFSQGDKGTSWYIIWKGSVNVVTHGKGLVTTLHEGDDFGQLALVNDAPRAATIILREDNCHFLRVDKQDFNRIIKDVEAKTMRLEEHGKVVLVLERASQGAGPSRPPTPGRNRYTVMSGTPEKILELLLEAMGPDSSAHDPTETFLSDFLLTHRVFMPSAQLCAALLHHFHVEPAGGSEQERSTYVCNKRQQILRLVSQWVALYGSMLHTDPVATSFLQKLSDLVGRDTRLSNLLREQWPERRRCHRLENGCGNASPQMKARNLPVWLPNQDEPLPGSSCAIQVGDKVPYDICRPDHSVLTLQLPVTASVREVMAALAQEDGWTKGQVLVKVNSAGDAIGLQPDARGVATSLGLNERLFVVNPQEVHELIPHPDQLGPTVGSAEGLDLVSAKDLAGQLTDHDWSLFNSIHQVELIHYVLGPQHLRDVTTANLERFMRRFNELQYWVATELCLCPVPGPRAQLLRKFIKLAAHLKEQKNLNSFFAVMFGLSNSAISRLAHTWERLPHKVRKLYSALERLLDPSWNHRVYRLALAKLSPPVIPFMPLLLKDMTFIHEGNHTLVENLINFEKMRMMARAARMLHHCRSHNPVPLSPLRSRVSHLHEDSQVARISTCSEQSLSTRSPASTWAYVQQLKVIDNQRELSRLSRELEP
How it was run: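 Released BODIPY-GDP fluoresces less than Rap1-bound BODIPY-GDP; the signal is followed at 480/540 nm at 5-min intervals over 30 min, after 5 min at room temperature. Reactions contain 100 nM EPAC1, 250 nM RAP1B-BODIPY-GDP and 50 uM GDP; results are normalized to ATA and DMSO.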

[2] = molecular target: Rap guanine nucleotide exchange factor 3 (Homo sapiens) (UniProt O95398); assay: Confirmatory qHTS for agonist of cAMP-regulated guanine nucleotide exchange factor 3 (EPAC1) (AID 1645881); further: nearly all actives have a fitted effect of over 75% in size; further: potency means the concentration at half of the fitted maximal effect;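 on activation: EPAC1 catalysed release of BODIPY-GDP from Rap1B seen as fluorescence loss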
[3] = molecular target: Rap guanine nucleotide exchange factor 4 (Homo sapiens) (UniProt Q8WZA2); assay: Confirmatory qHTS for agonist of cAMP-regulated guanine nucleotide exchange factor 4 (EPAC2) (AID 1645884);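 further: nucleotide exchange releases bodipy-GDP from Rap1 and this lowers its fluorescence; nearly all actives have a fitted effect of over 65% in size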; further: potency means the concentration at half of the fitted maximal effect
Rap guanine nucleotide exchange factor 4 (Homo sapiens), sequence (Q8WZA2 whole entry, looked up): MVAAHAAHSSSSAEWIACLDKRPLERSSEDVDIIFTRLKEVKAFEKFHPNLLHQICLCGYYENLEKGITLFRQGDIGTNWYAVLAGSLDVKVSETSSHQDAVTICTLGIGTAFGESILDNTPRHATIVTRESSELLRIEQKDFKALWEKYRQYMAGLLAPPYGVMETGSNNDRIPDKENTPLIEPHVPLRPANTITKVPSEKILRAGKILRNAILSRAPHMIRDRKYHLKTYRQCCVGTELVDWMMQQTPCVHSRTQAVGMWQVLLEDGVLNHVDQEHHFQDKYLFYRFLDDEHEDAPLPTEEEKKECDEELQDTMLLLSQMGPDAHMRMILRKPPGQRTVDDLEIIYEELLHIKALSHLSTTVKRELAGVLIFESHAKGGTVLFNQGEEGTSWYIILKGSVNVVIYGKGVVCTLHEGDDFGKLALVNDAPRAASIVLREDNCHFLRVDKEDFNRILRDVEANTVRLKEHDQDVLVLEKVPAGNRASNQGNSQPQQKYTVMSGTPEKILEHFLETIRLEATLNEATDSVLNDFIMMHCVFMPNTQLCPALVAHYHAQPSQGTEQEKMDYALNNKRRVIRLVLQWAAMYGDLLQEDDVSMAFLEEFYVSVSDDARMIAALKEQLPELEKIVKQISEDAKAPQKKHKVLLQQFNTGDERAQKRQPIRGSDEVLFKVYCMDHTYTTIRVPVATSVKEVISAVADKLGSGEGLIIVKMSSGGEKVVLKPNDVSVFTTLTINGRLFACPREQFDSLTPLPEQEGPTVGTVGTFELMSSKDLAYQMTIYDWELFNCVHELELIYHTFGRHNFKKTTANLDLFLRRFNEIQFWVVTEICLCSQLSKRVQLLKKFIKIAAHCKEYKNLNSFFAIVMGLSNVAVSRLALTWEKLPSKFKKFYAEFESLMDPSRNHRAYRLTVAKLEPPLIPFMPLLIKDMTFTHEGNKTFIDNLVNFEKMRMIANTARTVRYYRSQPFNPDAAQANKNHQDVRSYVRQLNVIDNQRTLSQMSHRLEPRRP

[4] = molecular target: Rap guanine nucleotide exchange factor 4 (Homo sapiens) (UniProt Q8WZA2); assay: Confirmatory qHTS for antagonist of cAMP-regulated guanine nucleotide exchange factor 4 (EPAC2) (AID 1645885); further: nearly all actives have a fitted effect of over 25% in size; further: potency means the concentration at half of the fitted maximal effect
[5] = molecular target: Rap guanine nucleotide exchange factor 3 (Homo sapiens) (UniProt O95398); assay: Counterscreen qHTS for antagonist of cAMP-regulated guanine nucleotide exchange factor 3 (EPAC1) (AID 1645888)
How it was run: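 Measured: fluorescence of BODIPY-GDP bound to Rap1B, which falls as exchange proceeds. Conditions include 50 uM competing GDP, 5 and 30 min reads, and a later cAMP challenge for antagonist detection.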

Structure (SMILES) | Potency [1] | Potency [2] | activation [3] | Potency [4] | activity change, negative = inhibition [5] | Potency [3] | Potency [5] | outcome [4]
CC1(C(=O)Nc2ccc(Cl)cc2)Cc2c(-c3cccc(C(N)=O)c3)ccnc2O1 (stereo not given) | inactive | inactive | 9.22% [at 17.1 µM, percent relative to cAMP agonist control] | inactive | 3.15% [at 30.8 µM] |  |  | 
Cc1ccc2c(c1)c1c3n2CCN(C(=O)C2CC2)C3CCC1 (stereo not given) | inactive | inactive |  | 75.7 µM (active) |  | inactive | inactive | 
COc1ccc(OCc2nc3ccccc3n2Cc2ccccc2Cl)cc1 | inactive | inactive |  | inactive |  | inactive | inactive | 
CC1CN(C(=O)N2CCOCC2)CCN1C(=O)N1CCOCC1 (stereo not given) | inactive | inactive |  | inactive |  | inactive | inactive | 
COC(=O)c1ccc2nc(-c3ccc(C)cc3)c(Cc3ccc(C)cc3)n2c1 | inactive | inactive |  | 37.9 µM (active) |  | inactive | inactive | 
CC(=O)NC(c1ccccc1)c1cc(Cl)c2cccnc2c1O (stereo not given) | inactive | inactive |  | inactive |  | inactive | inactive | 
Cc1ccc(N(Cc2cccs2)C(=O)c2ccccc2Cl)cc1 | inactive | inactive |  | inactive |  | inactive | inactive | 
CSCCC(C(=O)O)N1C(=O)c2ccc(C(=O)O)cc2C1=O (stereo not given) | inactive | inactive | 4.67% [at 17.1 µM, percent relative to cAMP agonist control] | inactive | -1.74% [at 30.8 µM] |  |  | 
O=C1NN(c2ccccc2)C(=O)/C1=C\c1coc2ccc(O)cc2c1=O | 21.3 µM (active) | inactive |  | inactive |  | inactive | inactive | 
CCc1nc2c(OCc3ccc(Cl)cc3)cccn2c1N(C)C(=O)c1ccccc1F | inactive | inactive | 3.03% [at 17.1 µM, percent relative to cAMP agonist control] | inactive | -10.9% [at 30.8 µM] |  |  | 
CCn1c(C(=O)N2CCCC(C(=O)N3CCN(c4cc(C)ccc4C)CC3)C2)cc2sccc21 (stereo not given) | inactive | inactive |  |  |  | inactive | inactive | inactive [at 12.7 µM]
COC(=O)c1cc2sccc2n1Cc1c(C)cc(C)cc1C | inactive | inactive |  | inactive |  | inactive | inactive | 
Cc1c(NC(=O)/C=C/c2cn(-c3ccccc3)nc2-c2ccccc2)c(=O)n(-c2ccccc2)n1C | inactive | inactive | 0% [at 17.1 µM, percent relative to cAMP agonist control] | inactive | -4.59% [at 30.8 µM] |  |  | 
CC1(C(=O)NS(=O)(=O)c2ccc(F)cc2F)CCN1C(=O)C1(c2ccc(Cl)cc2)CCC1 (stereo not given) | 9.53 µM (active) | inactive |  | inactive |  | inactive | inactive | 
COC1=NC(=C(c2ccccc2)c2ccccc2)OC1=O | 19 µM (active) | inactive |  | 47.8 µM (active) |  | inactive | inactive | 
CCOC(=O)C1=C(N)OC2=C(C(=O)CC(C)(C)C2)C1c1ccc(CC)s1 (stereo not given) | inactive | inactive |  | inactive |  | inactive | inactive | 
CC(Sc1nncn1C)C(=O)Nc1nnc(C(C)C)s1 (stereo not given) | inactive | inactive |  | inactive |  | inactive | inactive | 
O=C(N/N=C/c1cn(-c2ccccc2)nc1-c1cccnc1)c1ccccc1 | inactive | inactive | 6.58% [at 17.1 µM, percent relative to cAMP agonist control] | inactive | -17.7% [at 30.8 µM] |  |  | 
O=C(Cn1cc(SCc2ccc(Cl)cc2)c2ccccc21)N1CCCC1 | inactive | inactive |  | inactive |  | inactive | inactive | 

Structure (SMILES) | Potency [1] | Potency [2] | activation [3] | Potency [4] | activity change, negative = inhibition [5] | Potency [3] | Potency [5] | outcome [4]
CCc1ccccc1C1=CC(=O)C[C@H](c2ccc(OC)cc2)C1 | inactive | inactive |  | inactive |  | inactive | inactive | 
CC(C)(C)c1ccc(N=C2SCC(=O)N2Cc2cccs2)cc1 | inactive | inactive |  | inactive |  | inactive | inactive | 
O=C(O)CCn1cc(/C=C2\NC(=S)N(c3ccccc3)C2=O)c(-c2ccc(Br)cc2)n1 | inactive | inactive |  | inactive |  | inactive | inactive | 
O=C(c1ccco1)N(Cc1cccc([N+](=O)[O-])c1)c1ccc(Br)cc1 | inactive | inactive |  | inactive |  | inactive | inactive | 
CCCCn1c(CN2CCOCC2)nc2c1c(=O)n(C)c(=O)n2C | inactive | inactive |  | inactive |  | inactive | inactive | 
CCOc1ccc(NC(=O)CN(C)C(=O)c2ccccc2SCc2c(C)noc2C)cc1OCC | inactive | inactive | 1.53% [at 17.1 µM, percent relative to cAMP agonist control] | inactive | -10.4% [at 30.8 µM] |  |  | 
C#CCOCCOCCOCCNc1nc(N2CCN(C(=O)[C@H](Cc3cc4ccccc4[nH]3)n3cc([C@@H](N)Cc4ccc(O)cc4)nn3)CC2)nc(N2CCN(C(=O)[C@H](Cc3cc4ccccc4[nH]3)n3cc([C@@H](N)CC(C)C)nn3)CC2)n1 | 44.7 µM (active) | inactive | -1.86% [at 17.1 µM, percent relative to cAMP agonist control] | inactive | -28.3% [at 30.8 µM] |  |  | 
CNC[C@H]1Oc2ccc(NC(=O)Nc3ccccc3)cc2CC(=O)N([C@H](C)CO)C[C@H]1C | inactive | inactive |  | inactive |  | inactive | inactive | 
CC1CCN(c2ccc3c(c2)S(=O)(=O)c2ccccc2C3=O)CC1 | inactive | 112 µM (active) |  | inactive |  | 100 µM (active) | inactive | 
NC(=O)COC(=O)/C=C/c1ccc2ccccc2n1 | inactive | inactive |  | inactive |  | inactive | inactive | 
COc1ccc(S(=O)(=O)N2CCCCCC2)cc1C(=O)N1CCCC(C(F)(F)F)C1 (stereo not given) | inactive | inactive | 2.27% [at 17.1 µM, percent relative to cAMP agonist control] | inactive | -17.4% [at 30.8 µM] |  |  | 
CC(=O)C[C@H]1SC[C@@H](C(C)C)N1S(=O)(=O)c1ccc(C)cc1 | inactive | inactive |  | inactive |  | inactive | inactive | 
COc1cc(S(=O)(=O)Nc2ccccc2C)ccc1Cl | inactive | inactive |  | inactive |  | inactive | inactive | 
O=C1NN(c2ccccc2)C(=O)/C1=C\c1ccc(-c2cc([N+](=O)[O-])ccc2O)o1 | 37.9 µM (active) | inactive |  | 60.1 µM (active) |  | inactive | inactive | 
CCC1CCCCN1CCCNC(=O)c1csc2c1CCCCC2 (stereo not given) | inactive | inactive |  | inactive |  | inactive | inactive | 
CCCCOc1ccccc1Cn1c(=O)oc2ccc(C)cc21 | inactive | inactive |  | inactive |  | inactive | inactive | 
CC(SC1=NCCN1S(=O)(=O)c1ccc(F)cc1)c1ccccc1 (stereo not given) | inactive | inactive |  | 12 µM (active) |  | inactive | inactive | 
COC(=O)c1ccc2nc(C3CCCCC3)c(Cc3cccc(F)c3)n2c1 | inactive | inactive |  | inactive |  | inactive | inactive | 

From PubChem BioAssay (NCATS)
